Compounds without any hit were thinned out: in the full panel of roughly 83,000, 20% have a hit.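 Cells were grown in 96-well plates and exposed to the test compound at a single concentration for 48 hours; results are reported as percent growth, with values below 10 considered active.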 The source made the active and inactive calls.
Tests used:
Experiment in all cases: NCI-60 one-dose screen, 48 h (100 = growth as untreated, 0 = no growth, -100 = all killed)
Conditions in all cases: 10 µM unless noted
HCT-15 colon = system: HCT-15 colon
HT29 colon = system: HT29 colon
SNB-75 CNS = system: SNB-75 CNS
SNB-19 CNS = system: SNB-19 CNS
U251 CNS = system: U251 CNS
PC-3 prostate = system: PC-3 prostate
SK-MEL-5 melanoma = system: SK-MEL-5 melanoma
LOX IMVI melanoma = system: LOX IMVI melanoma
SK-MEL-28 melanoma = system: SK-MEL-28 melanoma
SK-MEL-2 melanoma = system: SK-MEL-2 melanoma
EKVX NSCLC = system: EKVX NSCLC
SN12C renal = system: SN12C renal
UO-31 renal = system: UO-31 renal
TK-10 renal = system: TK-10 renal
ACHN renal = system: ACHN renal
CAKI-1 renal = system: CAKI-1 renal
CCRF-CEM leukemia = system: CCRF-CEM leukemia
MOLT-4 leukemia = system: MOLT-4 leukemia
A498 renal = system: A498 renal

Measured: growth

CCOc1ccc(/C=N/Nc2cc(C)nc3ccc(Br)cc23)cc1
inactive: HCT-15 colon 57.9% | HT29 colon 100% | SNB-75 CNS 99.9% | SNB-19 CNS 99.7% | U251 CNS 77.5% | PC-3 prostate 81.4% | SK-MEL-5 melanoma 84.9% | LOX IMVI melanoma 84.4% | SK-MEL-28 melanoma 91.6% | SK-MEL-2 melanoma 117% | EKVX NSCLC 83.5% | SN12C renal 82.6% | UO-31 renal 73.4% | TK-10 renal 112% | ACHN renal 96.3% | CAKI-1 renal 95.2% | CCRF-CEM leukemia 38.9% | MOLT-4 leukemia 76.2%

Nc1c(C(=O)Nc2ccnc3ccccc23)sc2nc3c(cc12)CN(Cc1ccccc1)CC3
inactive: HCT-15 colon 69.9% | HT29 colon 103% | SNB-75 CNS 110% | SNB-19 CNS 83.7% | U251 CNS 98% | PC-3 prostate 45.5% | LOX IMVI melanoma 69.6% | SK-MEL-2 melanoma 101% | EKVX NSCLC 66.1% | SN12C renal 74.6% | UO-31 renal 62.2% | TK-10 renal 102% | ACHN renal 68.4% | CAKI-1 renal 74.7% | CCRF-CEM leukemia 26.1% | MOLT-4 leukemia 18.2%
active: SK-MEL-5 melanoma 9.7%

COc1cc(/C=C\C(=O)O)ccc1OCc1ccccc1
inactive: HCT-15 colon 107% | HT29 colon 105% | SNB-75 CNS 103% | SNB-19 CNS 99.2% | U251 CNS 84.9% | PC-3 prostate 92.8% | SK-MEL-5 melanoma 94.2% | LOX IMVI melanoma 95.7% | SK-MEL-28 melanoma 110% | SK-MEL-2 melanoma 93.5% | EKVX NSCLC 115% | SN12C renal 95% | UO-31 renal 81.4% | TK-10 renal 101% | ACHN renal 102% | CAKI-1 renal 99.4% | CCRF-CEM leukemia 98.3% | MOLT-4 leukemia 96.3%

Cn1cc(CC2CC(=O)N(c3ccccc3)C2=O)sc1=NC(=O)c1ccccc1 (stereo unspecified)
inactive: HCT-15 colon 101% | HT29 colon 103% | SNB-75 CNS 82% | SNB-19 CNS 100% | U251 CNS 102% | PC-3 prostate 95.5% | SK-MEL-5 melanoma 101% | LOX IMVI melanoma 102% | SK-MEL-28 melanoma 98.1% | SK-MEL-2 melanoma 106% | EKVX NSCLC 95.1% | SN12C renal 103% | UO-31 renal 83.5% | TK-10 renal 102% | ACHN renal 101% | CAKI-1 renal 94.7% | CCRF-CEM leukemia 108% | MOLT-4 leukemia 106%

CC1=C(C(=O)/C=C/c2ccc(N(C)C)cc2)C(c2ccccc2)NC(=S)N1 (stereo unspecified)
inactive: HCT-15 colon 105% | HT29 colon 102% | SNB-75 CNS 86.9% | SNB-19 CNS 95.1% | U251 CNS 101% | PC-3 prostate 98.3% | SK-MEL-5 melanoma 99.3% | LOX IMVI melanoma 98.5% | SK-MEL-28 melanoma 110% | SK-MEL-2 melanoma 102% | EKVX NSCLC 97.7% | SN12C renal 96.9% | UO-31 renal 75.4% | TK-10 renal 107% | ACHN renal 100% | CAKI-1 renal 89.8% | CCRF-CEM leukemia 108% | MOLT-4 leukemia 101%

CCCCN1C=CCN(CCCC)C1
inactive: HCT-15 colon 90.2% | HT29 colon 49.2% | SNB-75 CNS 66.8% | SNB-19 CNS 31.1% | U251 CNS 22.4% | PC-3 prostate 32.4% | LOX IMVI melanoma 68.8% | SK-MEL-28 melanoma 40% | SK-MEL-2 melanoma 24.4% | EKVX NSCLC 47.5% | SN12C renal 34.8% | UO-31 renal 74.6% | TK-10 renal 56.8% | ACHN renal 98.1% | CAKI-1 renal 86% | A498 renal 78.4% | CCRF-CEM leukemia 87.2%
active: SK-MEL-5 melanoma -6.08%

O=C(Cc1ccccc1)NNc1nc(Cl)nc(N2CCN(C(c3ccccc3)c3ccccc3)CC2)n1
inactive: HCT-15 colon 44.7% | HT29 colon 72.6% | SNB-75 CNS 96% | SNB-19 CNS 94% | U251 CNS 99.9% | PC-3 prostate 81.5% | SK-MEL-5 melanoma 99.8% | LOX IMVI melanoma 61.9% | SK-MEL-28 melanoma 101% | SK-MEL-2 melanoma 99.8% | EKVX NSCLC 91.9% | SN12C renal 97.1% | UO-31 renal 96.7% | TK-10 renal 96% | ACHN renal 94.9% | CAKI-1 renal 84.4% | CCRF-CEM leukemia 11.1% | MOLT-4 leukemia 36.3%

O=C(Cc1ccc(/C=C/C(=O)c2nccs2)cc1)Nc1ccccc1
inactive: HCT-15 colon 78.4% | HT29 colon 72.7% | SNB-75 CNS 108% | SNB-19 CNS 84.8% | U251 CNS 47.7% | PC-3 prostate 91.7% | SK-MEL-5 melanoma 88.8% | LOX IMVI melanoma 72.4% | SK-MEL-2 melanoma 105% | EKVX NSCLC 103% | SN12C renal 91.9% | UO-31 renal 89.1% | TK-10 renal 98.8% | ACHN renal 96.5% | CAKI-1 renal 99.9% | CCRF-CEM leukemia 14.4%
active: MOLT-4 leukemia 6.27%

CCN(CC)CCCC(C)Nc1cc(O)cc2cccnc12 (stereo unspecified)
inactive: HCT-15 colon 102% | HT29 colon 44.4% | SNB-75 CNS 74.9% | SNB-19 CNS 93.8% | U251 CNS 88.2% | PC-3 prostate 86.8% | SK-MEL-5 melanoma 116% | LOX IMVI melanoma 88.7% | SK-MEL-28 melanoma 122% | SK-MEL-2 melanoma 135% | EKVX NSCLC 106% | SN12C renal 85.7% | UO-31 renal 83.4% | TK-10 renal 122% | ACHN renal 102% | CAKI-1 renal 109% | CCRF-CEM leukemia 108% | MOLT-4 leukemia 112%

CN1CCN(CCNc2nccc(-c3c(-c4cccc(O)c4)nc4sccn34)n2)S1(=O)=O
inactive: HCT-15 colon 50.6% | HT29 colon 43.9% | SNB-75 CNS 54.2% | SNB-19 CNS 115% | U251 CNS 94.2% | PC-3 prostate 68.5% | SK-MEL-5 melanoma 33% | LOX IMVI melanoma 23.8% | EKVX NSCLC 99.1% | SN12C renal 70.3% | UO-31 renal 56.2% | TK-10 renal 94.1% | ACHN renal 37.4% | CAKI-1 renal 61.8% | CCRF-CEM leukemia 76.7%
active: SK-MEL-2 melanoma -24.9%

COc1cc(/C(C)=C(\c2ccc(Cl)cc2)c2ccc(OCCN3CCCC3)cc2)ccc1F
active: HCT-15 colon 7.9% | HT29 colon 8.92%
inactive: SNB-75 CNS 84.2% | SNB-19 CNS 79.8% | U251 CNS 46.1% | PC-3 prostate 53% | SK-MEL-5 melanoma 49.9% | SK-MEL-2 melanoma 98.8% | EKVX NSCLC 74% | SN12C renal 70.2% | TK-10 renal 69.3% | ACHN renal 83.1% | CAKI-1 renal 65.2% | CCRF-CEM leukemia 37.6% | MOLT-4 leukemia 32.6%

C=C1C(=O)O[C@H]2[C@H]1CC/C(CNC(=O)CCc1ccc(OC)cc1)=C\CC[C@@]1(C)O[C@@H]21
inactive: HCT-15 colon 37.1% | HT29 colon 12.1% | SNB-75 CNS 116% | SNB-19 CNS 80.3% | U251 CNS 87.9% | PC-3 prostate 72.1% | SK-MEL-5 melanoma 92.8% | LOX IMVI melanoma 70.3% | SK-MEL-28 melanoma 59.5% | SK-MEL-2 melanoma 74.5% | EKVX NSCLC 71.4% | SN12C renal 35.9% | UO-31 renal 53% | TK-10 renal 33.5% | ACHN renal 31.6% | MOLT-4 leukemia 67.8%
active: CCRF-CEM leukemia 4.85%

NC(=S)N1N=C(c2ccccc2)CC1c1cn(-c2ccccc2)nc1-c1ccc(OCc2ccccc2)cc1 (stereo unspecified)
inactive: HCT-15 colon 106% | HT29 colon 95.9% | SNB-75 CNS 95.1% | SNB-19 CNS 97.3% | U251 CNS 97% | PC-3 prostate 89.2% | SK-MEL-5 melanoma 99.4% | LOX IMVI melanoma 99.3% | SK-MEL-28 melanoma 112% | SK-MEL-2 melanoma 90.4% | EKVX NSCLC 78.3% | SN12C renal 93.2% | UO-31 renal 84.7% | TK-10 renal 102% | ACHN renal 100% | CAKI-1 renal 92.7% | CCRF-CEM leukemia 103% | MOLT-4 leukemia 98.7%

Cc1ccc(NC(=O)c2cc(-c3nc4ccccc4s3)c(=O)n(NS(=O)(=O)c3ccc(Cl)cc3)c2N)cc1
inactive: HCT-15 colon 96% | HT29 colon 108% | SNB-75 CNS 77.5% | SNB-19 CNS 101% | U251 CNS 104% | PC-3 prostate 100% | SK-MEL-5 melanoma 97.8% | LOX IMVI melanoma 102% | SK-MEL-28 melanoma 115% | SK-MEL-2 melanoma 103% | EKVX NSCLC 92.1% | SN12C renal 101% | UO-31 renal 83.9% | ACHN renal 108% | CAKI-1 renal 85.1% | CCRF-CEM leukemia 104% | MOLT-4 leukemia 97.9%

O=C(Nc1cccc(C2=NCCN2)c1)c1ccc(-c2ccc(C(=O)Nc3cccc(C4=NCCN4)c3)cc2)cc1
inactive: HCT-15 colon 82.6% | HT29 colon 84.5% | SNB-75 CNS 82% | SNB-19 CNS 87% | U251 CNS 86.3% | PC-3 prostate 97.7% | SK-MEL-5 melanoma 36.9% | LOX IMVI melanoma 97.9% | SK-MEL-28 melanoma 46.3% | SK-MEL-2 melanoma 105% | EKVX NSCLC 95.8% | SN12C renal 61.7% | UO-31 renal 99.1% | TK-10 renal 138% | ACHN renal 98.4% | CAKI-1 renal 107% | CCRF-CEM leukemia 89.1% | MOLT-4 leukemia 80.9%

CCOC(=O)c1cc(C(=O)c2ccc(OC)c(OC)c2)n2ccc(/C=C/c3cc[n+](CC(=O)c4ccc(OC)c(OC)c4)cc3)cc12
inactive: HCT-15 colon 104% | HT29 colon 95.5% | SNB-75 CNS 79.4% | SNB-19 CNS 90.6% | U251 CNS 95.5% | PC-3 prostate 92.8% | SK-MEL-5 melanoma 98% | LOX IMVI melanoma 87.7% | SK-MEL-28 melanoma 104% | SK-MEL-2 melanoma 112% | EKVX NSCLC 99.6% | SN12C renal 86.8% | UO-31 renal 82.7% | ACHN renal 96.3% | CAKI-1 renal 96.2% | CCRF-CEM leukemia 85.7% | MOLT-4 leukemia 93.7%

O=S(=O)(NCCNc1nccc(-c2c(-c3cccc(O)c3)nc3occn23)n1)c1cccc(F)c1
inactive: HCT-15 colon 95.5% | HT29 colon 51.2% | SNB-75 CNS 80.6% | SNB-19 CNS 102% | U251 CNS 98.3% | PC-3 prostate 86.8% | SK-MEL-5 melanoma 46.4% | LOX IMVI melanoma 64.8% | SK-MEL-28 melanoma 50.1% | SK-MEL-2 melanoma 61.1% | EKVX NSCLC 97.1% | SN12C renal 76.6% | UO-31 renal 92.7% | TK-10 renal 136% | ACHN renal 78% | CAKI-1 renal 71.6% | CCRF-CEM leukemia 91.7% | MOLT-4 leukemia 93%

Source: PubChem BioAssay (NCI)
